Only a selection was taken, and hits are over-represented in it overall.
TTR transcr act: increases transthyretin transcription | SH-SY5Y TTR promoter Gaussia luciferase, luminescence; 100% = recombinant luciferase protein wells | activation, % at 16.7 µM | 92,000 compounds, 1.3% hits;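 active = activation above the mean of all tested compounds plus 3 SD, cut at about 9.5% in these data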;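 note: cells exposed to compounds for one day before reading; 0% = median of all test compound wells on the plate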
TTR inh HuH7: decreases TTR transcription in HuH7 cells in activator counter-screen | inhibition, % at 16.7 µM | 1,100 compounds, 4% hits | shares compounds with TTR transcr act | HuH7 TTR promoter-Gaussia luciferase reporter, luminescence;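 active = average inhibition above the solvent-only control wells' mean plus 3 SD, cut at about 15% in these data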;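 note: 0% = cells with DMSO only and 100% = cells with inhibitor control FD; inhibitors lower well luminescence so higher value means more inhibition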
TTR up confirm: confirmation of human transthyretin transcription activators; activation, % at 16.7 µM; SHSY5Y TTR promoter Gaussia luciferase, luminescence; 100% = purified Lucia enzyme wells, no cells; 1,100 tested, under 10 active; shares compounds with TTR transcr act;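 active = mean activation above a set limit taken from the earlier primary screen, cut at about 11% in these data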;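 note: 0% = DMSO-treated cells and 100% = recombinant Lucia luciferase without cells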
Starred values were filed as active, the others as inactive.

SMILES	TTR transcr act	others
CCCC1CCC2(CC1)CCC2OC(=S)Nc1ccccc1 (stereo unspecified)	-0.3
Cc1cccc(C)c1Oc1nc(-c2ccccc2)ncc1S(=O)(=O)c1ccccc1	26.5*	TTR inh HuH7=-3.9;TTR up confirm=0.3
CC(C)NC(=O)Cn1nnc(-c2ccc(Cl)cc2)n1	-0.7
O=C(O)CCNS(=O)(=O)c1ccc2ccccc2c1	0.9
Cc1cccc(C)c1OCC(=O)NNC(=O)c1ccoc1C	7.2
COC(=O)c1c(-c2snnc2C)n[nH]c1C	-0.3
COc1ncnc2c1ncn2CCCN(C)Cc1ccco1	-0.7
CCCc1nc2ccc(C(=O)OC)cn2c1Cc1ccccc1C(F)(F)F	-0.2
CCCNc1nc(-c2cc(-c3ccc(Cl)cc3)on2)cc(C(C)C)n1	11.9*	TTR inh HuH7=-12.4;TTR up confirm=0.2
CCCNC(=O)c1ccc(SC)cc1OC	2.5
CCC(Sc1nc(N)c(NC(=O)c2ccc(Br)o2)c(=O)[nH]1)C(=O)O (stereo unspecified)	12.4*	TTR inh HuH7=-9.7;TTR up confirm=0.1
COc1cc2c(cc1NC(=O)c1cc(-c3ccncc3)nc3ccccc13)oc1ccccc12	15.2*	TTR inh HuH7=4.5;TTR up confirm=-0.7
c1ccc(CNc2c3c(nc4ncnn24)CCCC3)nc1	1.0
COCCn1c(C)cc(C(=O)COC(=O)CNC(=O)c2ccccc2)c1C	0.8
Cc1nc(N2CCOCC2)nc(OCCN(C)C)c1[N+](=O)[O-]	0.6
Cc1ccc(C2CC(c3ccccc3)=NN2C(=S)Nc2ccccc2)o1 (stereo unspecified)	11.3*	TTR inh HuH7=24.8*;TTR up confirm=-0.1
CCOc1ccc(C(=O)NC2CCN(C(=O)NCc3ccccc3)CC2)cc1	-0.6
CC(=O)N(C(C)=O)c1nc2nc(C)cc(C)n2n1	-0.4
Cc1ccc(-c2nnn(CC(=O)N(c3ccccc3F)C(C(=O)NCC3CCCO3)c3c[nH]c4ccccc34)n2)cc1 (stereo unspecified)	3.1
CCOC(=O)Cc1csc(NC(=O)CSc2nnc(-c3ccc(NS(=O)(=O)CC)cc3)o2)n1	-2.7
CC1(c2ccccc2)NC(=O)N(CC(=O)N(c2ccccc2)C2CCS(=O)(=O)C2)C1=O (stereo unspecified)	13.7*	TTR inh HuH7=-16.6;TTR up confirm=1.5
Cc1ccnn1CC(=O)N/N=C/c1cccs1	-0.8
CC(C)[C@H](NC(=O)c1ccccc1Cl)C(=O)OCc1cc([N+](=O)[O-])cc2c1OCOC2	3.4
COc1ccc(NC(=O)CSCC(=O)Nc2ccc(S(=O)(=O)N3CCCC3)cc2)cc1	0.0
CCN1CCN(CC(=O)Nc2ccc3c(c2)OCO3)C(=O)C1=O	1.4
SMILES	TTR transcr act	others
COC(=O)c1ccc(NC(=O)c2cccnc2)cc1	-0.3
Cc1cc(C)c(C)c(OCC(=O)O/N=C(\N)c2ccccn2)c1	10.4*	TTR inh HuH7=-20.6;TTR up confirm=-0.2
CSCCC(NC(=O)c1ccc([N+](=O)[O-])cc1Cl)C(=O)OCC(=O)N1CCN(C(C)=O)CC1 (stereo unspecified)	0.1
COc1ccc([N+](=O)[O-])c(OC)c1C(=O)NC(=O)Nc1nc(C)cc(C)n1	5.9
Cc1cc(C)cc(OCC(=O)O/N=C(\N)c2ccccn2)c1	1.3
CCOC(=O)Cn1c(=NC(=O)c2ccc([N+](=O)[O-])s2)sc2ccccc21	1.1
COc1ccc(C2(C)NC(=O)N(CC(=O)N(c3ccccc3)C3CCS(=O)(=O)C3)C2=O)cc1 (stereo unspecified)	-1.0
Cc1ccc(S(=O)(=O)Nc2nsc(N)n2)cc1	0.9
CCSc1nc2ccccc2n1S(=O)(=O)c1ccccc1	30.5*	TTR inh HuH7=3.8;TTR up confirm=0.2
CCN(c1ccccc1)S(=O)(=O)c1ccc(Cl)c(C(=O)O)c1	-1.2
COc1cc(C(=O)OCC(=O)NCc2ccc(F)cc2)cc(NC(=O)c2cccs2)c1OC	-1.9
CCCCn1c(=O)c(CCC(=O)OC(C)C(=O)Nc2cccc(Cl)c2Cl)nc2ccccc21 (stereo unspecified)	0.7
CCOC(=O)c1[nH]c2ccccc2c1NC(=O)NC(C)C	0.5
CC1(C)N=C(N)N=C(N)N1c1ccc(F)cc1F	-1.6
Nc1nc(NCCCN2CCOCC2)nc(Nc2ccc(Cl)cc2)c1[N+](=O)[O-]	12.5*	TTR inh HuH7=-8.0;TTR up confirm=0.2
Cc1ccc(C(=O)Nc2sc(C(=O)N(C)C)c(C)c2C#N)cc1	-0.2
CC(C(=O)NC1CCCCC1)N(Cc1ccc(F)cc1)C(=O)c1snc(C(N)=O)c1N (stereo unspecified)	2.2
O=C1CCC(=O)N1c1ccccc1	0.6
COc1cc(SC)ccc1C(=O)NCc1ccc(C)cc1	-2.1
COc1ccc(S(=O)(=O)N2Cc3ccccc3CC2C(=O)Nc2ccc(O)cc2)cc1OC (stereo unspecified)	1.5
CC(Oc1ccc2c(-c3ccccc3)cc(=O)oc2c1)C(=O)NCc1ccccn1 (stereo unspecified)	-1.5
COc1ccc(C2=Nn3c(nnc3-c3ccc(OC)cc3)SC2)cc1	-0.7
c1ccc(CNc2ncnc3c2cnn3-c2ccccc2)cc1	1.2
CC(C)OCCCNc1nc(Cl)nc2c1cnn2C	0.4
CCCOc1ccc(C(=O)NC(=S)NNC(=O)c2c(-c3ccccc3)noc2C)cc1	-1.7
SMILES	TTR transcr act	others
CCCCCCCOC(=O)c1nc(Cl)c(Cl)c(N)c1Cl	6.4
CCOc1cc2nc3c4ccccc4n(C)c3nc2cc1OCC	-1.0
Cc1c2ccccc2nc2ccccc12	-1.7
COc1ccc(-c2[nH]c(-c3ccc(SC)cc3)nc2SCC(=O)Nc2nccs2)cc1	-1.1
CC(=O)Nc1cccc(C(=O)N(CCc2ccccc2)Cc2ccccc2)c1	-2.2
O=c1c2ccccc2cnn1-c1nc2ccccc2[nH]1	3.5
OCCNc1c2ccccc2nc2ccccc12	15.6*	TTR inh HuH7=-48.4;TTR up confirm=15.2*
CCC[C@H]1[C@@H](NC(=O)/C=C/c2ccccc2)CC[C@@]23CCCN2C(=O)CCC[C@@H]13	1.2
COc1ccc(CNCc2cc(Cl)ccc2O)cc1	10.2*	TTR inh HuH7=2.6;TTR up confirm=-0.3
COc1cccc(NC(=O)CN(C)C(=O)c2cc(S(=O)(=O)Nc3ccccc3OC)ccc2C)c1	4.4
CC(C)(C)C(=O)CSc1ncnc2sc3c(c12)CCC3	2.1
COc1ccc(OC)c(NC(=O)C(Sc2ccccc2)c2ccccc2)c1 (stereo unspecified)	1.6
NC(=O)c1nsc(C(=O)N(CC(=O)NC2CCCCC2)c2cccc(F)c2)c1N	1.3
CC(=O)OC(Cn1nc(C)cc1C)c1ccccc1 (stereo unspecified)	10.1*	TTR inh HuH7=-8.9;TTR up confirm=-0.4
O=[N+]([O-])c1ccc2[nH]ncc2c1	2.3
Cc1ccccc1OCCn1c(=S)[nH]c2ccccc21	-1.3
CCCCNC(=O)N1CCN(c2ccccc2OCC)CC1	-0.9
Cc1cc(C)cc(NC(=O)COC(=O)c2cccc(S(=O)(=O)N3CCCCC3)c2)c1	-1.9
CCN1CCN(C(=O)CSc2nc3c(c(=O)n(C)c(=O)n3C)n2C)CC1	0.7
O=C1CC(c2ccccc2)c2c(O)cc(O)cc2O1 (stereo unspecified)	1.2
